Experimental data from PubChem BioAssay.
Active and inactive are the calls of the source.

Columns and labels:
[1] = optical density shifts of acrAB sulA E. coli – strain DRC41, OD650, 48 h, E. coli filamentation inducer project, primary screen (AID 1152); conditions: higher = more signal, called active from +8 up or from −8 down;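 note: E. coli MC1000 strain DRC41 lacking acrAB efflux pump and sulA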
[2] = probe aLefty1 binding on compound microarray – biochemical, small-molecule microarray, 635/667 nm fluorescence, primary screen (AID 1153); conditions: higher = more signal;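 note: score merges spot fluorescence with signal-to-noise ratio from the scanned slide images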
[3] = plasmodial surface anion channel blockers, osmotic lysis – cell-based, P. falciparum Indochina, OD700, 1 h, primary screen (AID 1154); conditions: P. falciparum Indochina infected RBC osmotic lysis, higher = more signal, called active from +8 up or from −8 down
[4] = plasmodial surface anion channel blockers, osmotic lysis – cell-based, P. falciparum Indochina, OD700, 2 h, primary screen (AID 1155);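 note: lysis reports solute entry through the parasite surface anion channel PSAC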; conditions: P. falciparum Indochina infected erythrocytes, higher = more signal, called active from +8 up or from −8 down
[5] = changes in parasitized red cell lysis, either direction – P. falciparum Indochina, OD700, 3 h, PSAC antagonist project, primary screen (AID 1156); conditions: P. falciparum-infected erythrocytes, osmotic lysis, higher = more signal, called active from +8 up or from −8 down
[6] = plasmodial surface anion channel blockers, osmotic lysis – cell-based, P. falciparum Indochina, OD700, 18 h, primary screen (AID 1157); conditions: P. falciparum Indochina infected erythrocytes, osmotic lysis OD700, 18 h; higher = more signal, called active from +8 up or from −8 down
[7] = S6 kinase pathway phospho-S6 level changes – cell-based, A549, cytoblot, luminescence, serum-stimulated, primary screen (AID 1158); conditions: 5 h, higher = more signal;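 note: serum-stimulated A549 lung adenocarcinoma cells; signal is phosphorylated S6 detected by cytoblot immunostaining with HRP secondary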
[8] = molecular target: NADPH oxidase 2 (Homo sapiens) (UniProt P04839); assay: compounds shifting NOX2 Amplex Red fluorescence – cell-based, HEK293-NOX2, PMA-stimulated, NOX inhibitor project, primary screen (AID 1159); conditions: 45 min, higher = more signal, called active from +8 up or from −8 down; note: test concentration not given here
Sequence of NADPH oxidase 2 (Homo sapiens) (P04839 whole entry, looked up): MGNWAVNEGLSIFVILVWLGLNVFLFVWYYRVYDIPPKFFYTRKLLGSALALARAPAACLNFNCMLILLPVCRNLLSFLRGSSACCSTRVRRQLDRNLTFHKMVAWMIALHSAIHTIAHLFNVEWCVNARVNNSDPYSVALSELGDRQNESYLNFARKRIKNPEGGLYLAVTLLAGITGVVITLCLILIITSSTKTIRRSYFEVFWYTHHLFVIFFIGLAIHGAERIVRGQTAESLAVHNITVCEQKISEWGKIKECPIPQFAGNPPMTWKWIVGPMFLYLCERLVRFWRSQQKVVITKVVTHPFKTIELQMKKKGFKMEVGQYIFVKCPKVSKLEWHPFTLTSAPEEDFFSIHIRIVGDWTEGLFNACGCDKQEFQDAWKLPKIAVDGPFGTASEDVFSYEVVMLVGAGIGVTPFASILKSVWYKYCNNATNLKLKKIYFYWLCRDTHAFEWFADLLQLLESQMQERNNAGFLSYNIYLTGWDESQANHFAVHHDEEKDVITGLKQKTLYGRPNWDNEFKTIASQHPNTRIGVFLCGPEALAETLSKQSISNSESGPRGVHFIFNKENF

[9] = molecular target: NADPH oxidase 4 (Homo sapiens) (UniProt Q9NPH5); assay: compounds shifting NOX4 Amplex Red fluorescence – cell-based, HEK293-NOX4, tetracycline-induced, NOX inhibitor project, primary screen (AID 1160); conditions: HEK293-NOX4, Amplex Red H2O2 fluorescence, 45 min; higher = more signal, called active from +8 up or from −8 down
Sequence of NADPH oxidase 4 (Homo sapiens) (Q9NPH5 whole entry, looked up): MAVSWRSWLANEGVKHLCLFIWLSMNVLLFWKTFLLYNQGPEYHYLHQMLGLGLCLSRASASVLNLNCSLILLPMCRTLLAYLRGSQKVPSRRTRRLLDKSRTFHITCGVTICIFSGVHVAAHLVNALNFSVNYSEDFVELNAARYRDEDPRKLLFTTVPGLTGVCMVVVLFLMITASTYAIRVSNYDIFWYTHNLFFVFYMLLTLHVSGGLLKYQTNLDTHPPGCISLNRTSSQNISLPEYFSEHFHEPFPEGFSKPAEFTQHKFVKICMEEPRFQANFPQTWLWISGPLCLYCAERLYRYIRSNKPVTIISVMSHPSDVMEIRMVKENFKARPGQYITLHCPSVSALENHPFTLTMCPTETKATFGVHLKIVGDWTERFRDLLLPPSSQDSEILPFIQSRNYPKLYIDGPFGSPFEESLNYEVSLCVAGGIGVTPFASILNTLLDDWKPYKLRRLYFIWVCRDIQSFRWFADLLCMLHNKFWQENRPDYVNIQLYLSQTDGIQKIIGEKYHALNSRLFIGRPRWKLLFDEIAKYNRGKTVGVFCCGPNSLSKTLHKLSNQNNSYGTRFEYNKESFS

[10] = molecular target: NADPH oxidase 5 (Homo sapiens) (UniProt Q96PH1); assay: compounds shifting NOX5 Amplex Red fluorescence – cell-based, HEK293-NOX5, NOX inhibitor project, primary screen (AID 1161); conditions: HEK293-NOX5, ionomycin, 45 min, higher = more signal
Sequence of NADPH oxidase 5 (Homo sapiens) (Q96PH1 whole entry, looked up): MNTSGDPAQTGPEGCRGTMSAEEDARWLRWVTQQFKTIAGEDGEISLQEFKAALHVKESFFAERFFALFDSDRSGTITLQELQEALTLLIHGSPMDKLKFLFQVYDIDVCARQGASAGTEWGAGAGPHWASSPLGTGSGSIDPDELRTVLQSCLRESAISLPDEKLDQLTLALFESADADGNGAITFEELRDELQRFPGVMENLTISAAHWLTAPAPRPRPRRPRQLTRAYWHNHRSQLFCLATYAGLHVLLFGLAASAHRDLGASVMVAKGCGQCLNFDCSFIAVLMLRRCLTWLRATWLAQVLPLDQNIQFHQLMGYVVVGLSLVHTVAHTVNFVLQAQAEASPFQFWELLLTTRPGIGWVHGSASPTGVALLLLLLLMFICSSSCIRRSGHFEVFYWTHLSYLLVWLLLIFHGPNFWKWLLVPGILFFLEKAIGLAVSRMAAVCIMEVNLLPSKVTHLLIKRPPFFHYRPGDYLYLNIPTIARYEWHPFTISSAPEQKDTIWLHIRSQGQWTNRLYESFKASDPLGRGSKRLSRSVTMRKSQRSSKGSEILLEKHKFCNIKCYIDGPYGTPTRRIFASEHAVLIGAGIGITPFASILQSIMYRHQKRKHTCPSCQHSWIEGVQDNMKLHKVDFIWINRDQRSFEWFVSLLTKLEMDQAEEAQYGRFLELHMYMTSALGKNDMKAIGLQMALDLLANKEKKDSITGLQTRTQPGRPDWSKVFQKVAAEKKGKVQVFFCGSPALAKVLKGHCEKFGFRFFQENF

[11] = compound effects on lung adenocarcinoma cell viability – A549, calcein-AM fluorescence, 48 h, basal, profiling panel (AID 1162); conditions: higher = more signal; note: test concentration not given here
[12] = compound effects on differentiated 3T3-L1 adipocyte viability – cell-based, 3T3-L1 adipocytes, calcein-AM fluorescence, 48 h, basal, profiling panel (AID 1163); conditions: 3T3-L1 adipocytes viability, higher = more signal; note: test concentration not given here
[13] = compound effects on hepatocellular carcinoma cell viability – HepG2, calcein-AM fluorescence, 48 h, basal, profiling panel (AID 1164); conditions: higher = more signal; note: test concentration not given here
[14] = compound effects on multiple myeloma cell viability – MM1S, calcein-AM fluorescence, 48 h, basal, profiling panel (AID 1165); conditions: higher = more signal; note: test concentration not given here
[15] = calcein-AM signal in unstimulated myeloma cells – cell-based, calcein-AM fluorescence, 48 h, PK04 Diversity Set, profiling panel (AID 1166); conditions: RPMI8226 myeloma viability, higher = more signal;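 note: cells grown under basal conditions without added stimulus; test concentration not given here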
[16] = JC-1 mitochondrial signal, unstimulated HepG2 cells – cell-based, JC-1 fluorescence, 24 h, 100 nL compound, profiling panel (AID 1167); conditions: HepG2 mitochondrial potential, higher = more signal; note: test concentration not given here
[17] = JC-1 mitochondrial signal, unstimulated adipocytes – cell-based, JC-1 fluorescence, 3T3-L1 adipocytes, 24 h, 100 nL compound, profiling panel (AID 1168); conditions: JC-1 mitochondrial fluorescence, higher = more signal, called active from +8 up or from −8 down; note: test concentration not given here
[18] = JC-1 mitochondrial signal, unstimulated myeloma cells – cell-based, JC-1 fluorescence, RPMI8226, 24 h, 100 nL compound, profiling panel (AID 1169); conditions: JC-1 mitochondrial potential fluorescence, higher = more signal; note: test concentration not given here
[19] = JC-1 mitochondrial signal, unstimulated MM1S myeloma – cell-based, JC-1 fluorescence, 24 h, 100 nL compound, profiling panel (AID 1170); conditions: MM1S mitochondrial potential, higher = more signal; note: test concentration not given here
[20] = resazurin metabolic signal in A549 cells – cell-based, resazurin fluorescence, 24 h, PK04 Diversity Set, profiling panel (AID 1171); conditions: A549 viability, higher = more signal, called active from +8 up or from −8 down; note: test concentration not given here

In the case of `C=C(/C(=C/C[C@@H](OC(C)=O)c1ccccc1OCCO)c1cnc2ccccc2c1)C(C)C`, the z-score [1] is reported as 0.0675 (inactive), the composite z-score [2] is reported as -0.0428 and the z-score [3] is reported as 11.6 (active). For the same molecule, the z-score [4] was 2.53 (inactive), the z-score [5] was 1.82 (inactive) and the z-score [6] was 1.04 (inactive). The z-score [7] was 0.458, the z-score [8] was -1.08 (inactive) and the z-score [9] was -1.28 (inactive). It also gave a z-score [10] of -1.49, a z-score [11] of -0.0635 and a z-score [12] of 2.39. It also gave a z-score [13] of -0.795, a z-score [14] of -2.36 and a z-score [15] of -1.45. For the same molecule, the z-score [16] was 0.517, the z-score [17] was -1.27 (inactive) and the z-score [18] was -0.0844. The z-score [19] was 1.74 and the z-score [20] was -0.945 (inactive).

With `C[N+](C)(C)CCCC[C@@H]1NC(=O)[C@H]2C[C@@H](C(=O)NCCCCCCN)[C@@H](c3cccc(OCCO)c3)N2C1=O` the z-score [1] was -0.0261 (inactive), the composite z-score [2] was 1.29 and the z-score [3] was 1.19 (inactive). For the same molecule, the z-score [4] was 0.156 (inactive), the z-score [5] was 3.3 (inactive) and the z-score [6] was 0.0792 (inactive). The z-score [7] was -0.161, the z-score [8] was 1.12 (inactive) and the z-score [9] was 0.64 (inactive). The z-score [10] was 1.58, the z-score [11] was -0.535 and the z-score [12] was 0.875. It also gave a z-score [13] of -0.997, a z-score [14] of 0.179 and a z-score [15] of 1.07. The z-score [16] was -1.01, the z-score [17] was -0.547 (inactive) and the z-score [18] was -0.0252. For the same molecule, the z-score [19] was -0.154 and the z-score [20] was -0.871 (inactive).

For `O=C1O[C@H](c2ccccc2)[C@H](c2ccccc2)N2[C@H]1[C@@H](C(=O)NC[C@H](O)c1ccccc1)[C@]1(C(=O)Nc3ccccc31)[C@H]2c1ccccc1OCCO`, the z-score [1] was 2.45 (inactive), the composite z-score [2] was 0.453 and the z-score [3] was 5.21 (inactive). The z-score [4] was 1.84 (inactive), the z-score [5] was -2.5 (inactive) and the z-score [6] was -0.343 (inactive). For the same molecule, the z-score [7] was 2.39, the z-score [8] was 1.23 (inactive) and the z-score [9] was 0.707 (inactive). The z-score [10] was 0.34, the z-score [11] was -1.78 and the z-score [12] was 0.559. For the same molecule, the z-score [13] was -5.16, the z-score [14] was -3.38 and the z-score [15] was -4.61. The z-score [16] was -2.92, the z-score [17] was 2.95 (inactive) and the z-score [18] was -1.15. The z-score [19] was -2.19 and the z-score [20] was -3.12 (inactive).

For `COCCCNC(=O)[C@@]1(Cc2ccccc2N=[N+]=[N-])N=C(c2ccc(OCCCO)cc2)O[C@H]1c1ccccc1CN=[N+]=[N-]`, the z-score [1] was 0.871 (inactive), the composite z-score [2] was 0.152 and the z-score [3] was 24.8 (active). For the same molecule, the z-score [4] was 8.62 (active), the z-score [5] was 2.41 (inactive) and the z-score [6] was 0.74 (inactive). The z-score [7] was 2.17, the z-score [8] was -2.73 (inactive) and the z-score [9] was 0.7 (inactive). It also gave a z-score [10] of -1.16, a z-score [11] of -0.603 and a z-score [12] of 1.66. It also gave a z-score [13] of -0.456, a z-score [14] of -1.72 and a z-score [15] of -3.93. For the same molecule, the z-score [16] was 3.03, the z-score [17] was 0.557 (inactive) and the z-score [18] was -1.21. For the same molecule, the z-score [19] was -0.593 and the z-score [20] was -1.92 (inactive).

In the case of `COCCOC(=O)N1C(=O)[C@@]2(c3cc(C#CC4(O)CCCCCC4)ccc31)[C@H](C(=O)N1CCN(c3ncccn3)CC1)[C@H]1C(=O)O[C@H](c3ccccc3)[C@H](c3ccccc3)N1[C@@H]2c1ccc(O)cc1`, the z-score [1] is reported as 0.923 (inactive), the composite z-score [2] is reported as 0.63 and the z-score [3] is reported as 0.71 (inactive). For the same molecule, the z-score [4] was 0.566 (inactive), the z-score [5] was 0.991 (inactive) and the z-score [6] was 0.613 (inactive). For the same molecule, the z-score [7] was 0.274, the z-score [8] was 1.43 (inactive) and the z-score [9] was -1.31 (inactive). The z-score [10] was 1.49, the z-score [11] was 1.09 and the z-score [12] was 0.146. It also gave a z-score [13] of 0.871, a z-score [14] of -1.12 and a z-score [15] of -0.372. For the same molecule, the z-score [16] was -0.641, the z-score [17] was 0.799 (inactive) and the z-score [18] was -0.57. The z-score [19] was 0.532 and the z-score [20] was 0.445 (inactive).

In the case of `NC(=O)[C@@H]1[C@H]2C(=O)O[C@H](c3ccccc3)[C@H](c3ccccc3)N2[C@H](c2ccccc2OCCO)[C@@]12C(=O)Nc1ccc(C#CCCO)cc12`, the z-score [1] is reported as 1.41 (inactive), the composite z-score [2] is reported as -0.0464 and the z-score [3] is reported as 14.3 (active). The z-score [4] was 0.966 (inactive), the z-score [5] was -2.23 (inactive) and the z-score [6] was -1.18 (inactive). For the same molecule, the z-score [7] was 1.02, the z-score [8] was 2.03 (inactive) and the z-score [9] was 1.18 (inactive). It also gave a z-score [10] of 1.02, a z-score [11] of 0.888 and a z-score [12] of 1.27. For the same molecule, the z-score [13] was 0.133, the z-score [14] was 0.448 and the z-score [15] was -3.68. For the same molecule, the z-score [16] was -0.945, the z-score [17] was 0.783 (inactive) and the z-score [18] was -1.11. The z-score [19] was 0.068 and the z-score [20] was 0.461 (inactive).

With `COc1ccc(C(=O)Nc2ccc(CN3C(=O)[C@@]4(O[C@@H](CC(=O)N5Cc6ccccc6C[C@H]5CO)[C@H]([Si](C)(C)c5ccc(OC)cc5)[C@H]4C)c4ccccc43)cc2)cc1` the z-score [1] was 0.0225 (inactive), the composite z-score [2] was 0.176 and the z-score [3] was 4.72 (inactive). For the same molecule, the z-score [4] was 1.4 (inactive), the z-score [5] was 0.655 (inactive) and the z-score [6] was 0.868 (inactive). The z-score [7] was 0.0933, the z-score [8] was 0.105 (inactive) and the z-score [9] was 0.417 (inactive). It also gave a z-score [10] of -0.886, a z-score [11] of -0.0018 and a z-score [12] of 0.844. For the same molecule, the z-score [13] was -0.856, the z-score [14] was -1.84 and the z-score [15] was -0.881. For the same molecule, the z-score [16] was 0.489, the z-score [17] was 0.749 (inactive) and the z-score [18] was -0.957. For the same molecule, the z-score [19] was -1.05 and the z-score [20] was 0.143 (inactive).

In the case of `CC(C)(C)OC(=O)CC[C@]1(C(=O)N2CCCCC2)N=C(c2ccc(OCCCO)cc2)O[C@H]1c1ccccc1CN=[N+]=[N-]`, the z-score [1] is reported as 2.54 (inactive), the composite z-score [2] is reported as 1.66 and the z-score [3] is reported as 21.9 (active). For the same molecule, the z-score [4] was 4.95 (inactive), the z-score [5] was 0.768 (inactive) and the z-score [6] was 0.158 (inactive). For the same molecule, the z-score [7] was 1.89, the z-score [8] was -0.683 (inactive) and the z-score [9] was 1.56 (inactive). For the same molecule, the z-score [10] was 0.95, the z-score [11] was 1.1 and the z-score [12] was 0.876. The z-score [13] was 1.58, the z-score [14] was -2.99 and the z-score [15] was -2.01. The z-score [16] was 2.46, the z-score [17] was 0.67 (inactive) and the z-score [18] was -0.983. The z-score [19] was 0.358 and the z-score [20] was -1.35 (inactive).

For `CCCNC(=O)[C@@]1(Sc2ccc(C)cc2)CC(=O)N(Cc2ccccc2)[C@@H]1c1ccc(CO)cc1I`, the z-score [1] was -0.383 (inactive), the composite z-score [2] was -0.0573 and the z-score [3] was 6.23 (inactive). The z-score [4] was 0.815 (inactive), the z-score [5] was -0.713 (inactive) and the z-score [6] was 0.206 (inactive). For the same molecule, the z-score [7] was -0.374, the z-score [8] was 1.04 (inactive) and the z-score [9] was -1.94 (inactive). It also gave a z-score [10] of 1.79, a z-score [11] of -0.422 and a z-score [12] of -0.525. It also gave a z-score [13] of 0.0653, a z-score [14] of -2.18 and a z-score [15] of -2.52. The z-score [16] was -0.901, the z-score [17] was -0.686 (inactive) and the z-score [18] was -0.935. The z-score [19] was -1.89 and the z-score [20] was 0.198 (inactive).
